WRN helicase inh: inhibitors of human WRN helicase; Potency, µM (doses to about 114 µM), most hits filed as inhibitors; 0.46% of 360,000 active; WRN helicase unwinding, fluorescent forked duplex, kinetic; further: nearly all actives have a fitted effect of over 55% in size
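Kinetic fluorescence helicase assay: unwinding of a quenched forked DNA duplex (100 nM final) with 2 mM ATP final raises red fluorescence (525/598 nm). Compounds sat 15 min at room temperature with 20 nM WRN beforehand.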
BLM inh-1: blocks DNA unwinding by human BLM helicase | P54132 | recombinant BLM DNA unwinding, fluorescence dequenching | Potency, µM (doses to about 56.1 µM), usual class: inhibitors | 0.2% of 350,000 active | AID 2528; further: nearly all actives have a fitted effect of over 35% in size
FEN1 inhibitor: human FEN1 inhibition. 0.35% of 390,000 active. P39748. Potency, µM (titrated, usually from 114 µM), hits mostly inhibitors. Recombinant FEN1 flap cleavage, fluorescence, 15 min; further: nearly all actives have a fitted effect of over 65% in size
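Enzyme 10 nM, 15 min RT preincubation with compound; start with substrate 50 nM final; reads at 0 and 15 min; qHTS titration, four-parameter Hill fit.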
PI5P4Ka inh: inhibitors of human PI5P4K alpha | P48426 | PI5P4Kalpha enzyme, ADP-Glo luminescence, 60 min; hits give low values | max response, % | 1.2% of 330,000 active; active means max response of -50% or lower; inconclusive means between -30% and -50%; inactive means -30% or higher; further: value at the top dose of about 77 µM
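Enzyme plus substrate dispensed, test compounds pinned in, then ATP (5 microM final) added. After 60 min at RT, ADP-Glo reagent 1 for 45 min and reagent 2 for 30 min preceded luminescence imaging.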
RECQ1 inh-1: RECQ1 (human) helicase inhibition | P46063 | RECQ1 DNA unwinding, red fluorescence kinetic read | Potency, µM (top dose mostly 57.3 µM), most hits filed as inhibitors | 0.54% of 240,000 active; further: nearly all actives have a fitted effect of over 30% in size
Target sequence (P46063 whole entry, looked up): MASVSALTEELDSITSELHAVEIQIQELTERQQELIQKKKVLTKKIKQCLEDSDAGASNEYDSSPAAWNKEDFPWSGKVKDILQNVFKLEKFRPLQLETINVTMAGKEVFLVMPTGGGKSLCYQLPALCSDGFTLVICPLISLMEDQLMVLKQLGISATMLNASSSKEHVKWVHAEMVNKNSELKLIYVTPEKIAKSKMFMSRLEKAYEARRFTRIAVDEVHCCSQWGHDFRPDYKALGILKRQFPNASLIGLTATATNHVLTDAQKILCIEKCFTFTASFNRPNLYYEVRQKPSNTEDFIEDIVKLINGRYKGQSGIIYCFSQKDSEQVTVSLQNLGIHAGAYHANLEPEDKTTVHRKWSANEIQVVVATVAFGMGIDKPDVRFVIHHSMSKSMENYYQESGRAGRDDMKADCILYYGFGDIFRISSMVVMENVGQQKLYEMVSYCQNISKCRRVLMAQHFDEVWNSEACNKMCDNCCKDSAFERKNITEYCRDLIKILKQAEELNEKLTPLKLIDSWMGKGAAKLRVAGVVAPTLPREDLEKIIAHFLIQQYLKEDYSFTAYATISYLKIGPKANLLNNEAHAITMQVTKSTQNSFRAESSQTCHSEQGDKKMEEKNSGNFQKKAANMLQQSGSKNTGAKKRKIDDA
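50 nM RECQ1T1 preincubated 15 min with compound in Tris pH 8.0 buffer with MgCl2, DTT, Tween-20 and 2.5 ug/ml poly(dI-dC); started with 200 nM TAMRA/BHQ-2 forked duplex and 2 mM ATP. Unwinding read as fluorescence (525/598 nm), two reads 2 h apart.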
APE1 inh-1: blocks human APE1 abasic DNA cleavage | P27695 | recombinant APE1, TAMRA/BHQ-2 abasic DNA cleavage fluorescence | Potency, µM (highest dose often 65.8 µM), usual class: inhibitors | 0.35% of 350,000 active; further: nearly all actives have a fitted effect of over 55% in size
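Endonuclease cleavage of a quenched abasic-site DNA duplex (50 nM) by APE1 (0.75 nM) was tracked by TAMRA dequenching. Compounds were preincubated with enzyme 15 min at room temperature; data normalized to buffer-only and DMSO wells plus NSC13755 control.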
APE1 dye cs: displaces fluorescent dye from DNA, flagging APE1 artifacts; shares compounds with APE1 inh-1; DNA fluorescent dye displacement counterscreen, fluorescence; Potency, µM (titrated, usually from 28.5 µM), hits mostly inhibitors; 7% of 480 active; AID 2564;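 further: loss of thiazole orange fluorescence as the dye is displaced from duplex DNA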
Endo IV inh: Endo IV (E. coli) inhibition counter-screen; shares compounds with APE1 inh-1; E. coli Endo IV, fluorogenic AP-site DNA cleavage; Potency, µM (series often up to 27.1 µM), most hits filed as inhibitors; 4% of 560 active; AID 2565
APE1 inh-2: confirmation of inhibitors of human APE1 endonuclease. shares compounds with APE1 inh-1. purified APE1, fluorogenic abasic-site DNA cleavage. Potency, µM (doses to about 57.1 µM), most hits filed as inhibitors. 44% of 750 active. AID 2572; further: nearly all actives have a fitted effect of over 30% in size
APE1 FP inh: compounds that displace a DNA probe from human APE1; 7% of 480 active; shares compounds with APE1 inh-1; Potency, µM (series often up to 28.5 µM), most hits filed as inhibitors; AID 2573; APE1 binding to TAMRA-labelled double-stranded DNA, fluorescence polarization displacement
BLM inh-2: confirmation of inhibitors of human Bloom syndrome helicase BLM | Potency, µM, most hits filed as inhibitors | 40% of 220 active | AID 2585 | shares compounds with BLM inh-1 | BLM DNA unwinding, fluorescence quenching, biochemical;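 further: strand separation dequenches TAMRA so unwinding raises red fluorescence; series mostly up to about 69 µM; nearly all actives have a fitted effect of over 45% in size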
RECQ1 inh conf: confirmation of human RECQ1 helicase inhibitors; Potency, µM (top dose mostly 229 µM), most hits filed as inhibitors; shares compounds with RECQ1 inh-1; RECQ1 helicase DNA unwinding, fluorescence; 28% of 610 active; further: nearly all actives have a fitted effect of over 45% in size
RECQ1 ADP FP: displaces ADP in a fluorescence polarization counter-screen for RECQ1 hits; shares compounds with RECQ1 inh-1; ADP fluorescence polarization displacement counterscreen; Potency, µM (doses to about 228 µM), hits mostly inhibitors; 27% of 530 active; AID 2711; further: nearly all actives have a fitted effect of over 45% in size
RECQ1 inh-2: blocks human RECQ1 DNA unwinding; shares compounds with RECQ1 inh-1; recombinant RECQ1 DNA unwinding, red fluorescence; Potency, µM (series often up to 119 µM), most hits filed as inhibitors; 15% of 1,100 active; AID 504841; further: nearly all actives have a fitted effect of over 50% in size
Numbers stand for hits; . = inactive; ? = inconclusive; / = not tested or not shown; ! = repeats disagree; [ ] = remark or other dose. Hits are enriched below; roughly 1.5% of the tested compounds scored in any of these assays. Unless noted, the call rests on the fitted dose curve; in most records, active means well fitted curve in the direction sought with a large enough effect; inconclusive means small, poorly fitted or top-dose-only effect, or another doubt; inactive means no such curve, though single readings can be large; an effect the other way counts as inactive or inconclusive.

SMILES | WRN helicase inh | BLM inh-1 | FEN1 inhibitor | PI5P4Ka inh | RECQ1 inh-1 | APE1 inh-1 | APE1 dye cs | Endo IV inh | APE1 inh-2 | APE1 FP inh | RECQ1 inh conf | others
Cc1cccc(C)c1NC(=O)CSc1nnc(-c2ccco2)c(-c2ccco2)n1 | 35µM | . | 79µM | -69 | 14µM | 16µM | ? | . | 3.5µM | . | /
COc1ccc(-c2csc(NC(=O)c3ccc(S(=O)(=O)N4CCc5ccccc5C4)cc3)n2)cc1 | . | . | . | . | . | . | / | / | / | / | . | RECQ1 ADP FP=.
Cc1nn(Cc2c(Cl)cccc2Cl)c(C)c1C(=O)NCc1ccc(C)n1C | . | . | . | . | ? | . | / | / | / | / | / | RECQ1 inh-2=.
O=C(NN1C(=O)/C(=C/C=C/c2ccco2)SC1=S)c1ccncc1 | 3.16µM | . | 7.08µM | -78.7 | 3.55µM | 4.47µM | . | . | 4.47µM | ? | 22.4µM | RECQ1 ADP FP=12.6µM
CC(=O)OCCNc1cc(SCc2ccco2)c2nonc2c1[N+](=O)[O-] | ? | . | ? | ? | 7.08µM | 12.6µM | . | . | 14.1µM | . | . | RECQ1 inh-2=.
Cc1c2c(c(O)c3c(O)cccc13)C(=O)O[C@H]2C1C(N(C)C)C(O)=C(C(N)=O)C(=O)[C@H]1O (some centres not stated) | / | 17.8µM | / | / | 3.16µM | 2µM | 10µM | . | 1.41µM | 2.24µM | 39.8µM | RECQ1 ADP FP=15.8µM;RECQ1 inh-2=?
COc1ccccc1-n1cnc2c(c1=O)c1nc3ccccc3nc1n2-c1ccc(C)cc1 | . | 10µM | ? | . | . | . | / | / | / | / | / | BLM inh-2=.
O=c1oc2c(O)c(O)cc3c(=O)oc4c(O)c(O)cc1c4c23 | / | 2µM | 1.58µM | -99.9 | 0.562µM | 0.0447µM! | 0.0891µM | ? | 0.0141µM | 28.2µM | ? | RECQ1 ADP FP=4.47µM
Cc1ccc2sc(N(Cc3cccnc3)C(=O)CCOc3ccccc3)nc2c1C | / | . | . | / | / | / | / | / | / | / | /
O=C1c2ccccc2-c2onc3ccc(NCc4ccco4)c1c23 | ? | . | 8.91µM | . | 20µM | ? | / | / | 14.1µM | / | / | RECQ1 inh-2=39.8µM
C/C(=N\OCc1nc2ccccc2c(=O)n1/N=C/c1cc(C)cc([N+](=O)[O-])c1O)c1ccccc1 | . | . | . | . | ? | . | / | / | / | / | /
COc1cc(/C=C/[N+](=O)[O-])ccc1OCc1cccc(C(=O)O)c1 | 20µM | ? | 50.1µM | -54.6 | 20µM | 6.31µM | . | . | ? | . | . | RECQ1 ADP FP=?
COc1ccc(NC(=O)CCNS(=O)(=O)c2ccc3c(c2)CCN3C(=O)C2CC2)cc1Cl | / | . | . | / | / | / | / | / | / | / | /
CC(=O)NC1=NN(C(C)=O)C(C)(c2ccccc2)S1 (configuration not stated) | . | ? | . | / | 39.8µM | 2.82µM | . | . | 1.41µM | . | / | RECQ1 inh-2=.
Cc1c(Cl)cccc1NS(=O)(=O)c1ccc(-c2cnc(C3CC3)o2)cc1 | / | . | . | / | / | / | / | / | / | / | /
CN(Cc1ccccc1)c1ccc(C=O)cc1 | / | / | . | / | / | / | / | / | / | / | /
COc1cc2c(ccc3cc(OC)c(OC)c(O)c32)cc1O | 17.8µM | 25.1µM | 22.4µM | -105.5 | 11.2µM | 0.708µM | ? | ? | 0.631µM | ? | 39.8µM | RECQ1 ADP FP=50.1µM
O=C1C=CC(=O)N1Cc1ccncc1 | . | / | . | . | / | / | / | / | / | / | /
CCOC1=C/C(=C/c2c(N)n3oc(C)cc3nc2=O)C=CC1=O | / | . | / | / | . | . | / | / | / | / | /
N[C@@H](CO)c1nnc([C@H](CC(=O)O)NC(=O)C2CCNCC2)o1 | . | . | . | . | . | . | / | / | / | / | . | RECQ1 ADP FP=.
CCCCn1c(=O)[nH]c2nc3cc(N)ccc3nc2c1=O | 50µM | 5.6µM | ? | -66 | . | . | / | / | / | / | / | BLM inh-2=?
COc1ccc(S(=O)(=O)Nc2ccccc2C(=O)Nc2nc(-c3ccc(F)cc3)cs2)cc1OC | . | . | ? | . | ? | . | / | / | / | / | / | RECQ1 inh-2=?
O=C(OCC1OC(OC(=O)c2cc(O)c(O)c(OC(=O)c3cc(O)c(O)c(O)c3)c2)[C@@H](OC(=O)c2cc(O)c(O)c(OC(=O)c3cc(O)c(O)c(O)c3)c2)C(OC(=O)c2cc(O)c(O)c(OC(=O)c3cc(O)c(O)c(O)c3)c2)C1OC(=O)c1cc(O)c(O)c(OC(=O)c2cc(O)c(O)c(O)c2)c1)c1cc(O)c(O)c(OC(=O)c2cc(O)c(O)c(O)c2)c1 (some centres not stated) | / | 0.0708µM | / | / | 0.0316µM | / | / | 5.01µM | 0.0032µM | / | 1.12µM | RECQ1 ADP FP=?
Nc1ccc(-c2nc3ccc(C(=O)O)cc3s2)cc1 | . | . | . | . | ? | ? | / | / | / | / | / | RECQ1 inh-2=.
CC(=O)Nc1ccc(/C=C/C(=O)c2ccc(-n3nncc3-c3ccccc3)cc2)cc1 | / | / | . | / | / | / | / | / | / | / | /
O=C(Nc1cccc(-c2nc3cccnc3s2)c1)C1c2ccccc2Oc2ccccc21 | .[11.6 µM] | 10µM | . | . | . | ? | / | / | / | / | / | BLM inh-2=13µM
O=C1c2ccccc2C(=O)N1/N=C/c1ccc(O)c(O)c1O | 8.91µM | . | 11.2µM | -55.2 | 6.31µM | 0.708µM | . | . | ? | . | ? | RECQ1 ADP FP=35.5µM
Cc1nc2ccc3nc(NC(=O)C4COc5ccccc5O4)sc3c2s1 (configuration not stated) | . | . | . | . | . | . | / | / | / | / | / | BLM inh-2=.
CC(Oc1ccc(Br)cc1)C(=O)Nc1ncn[nH]1 (configuration not stated) | / | . | . | / | / | / | / | / | / | / | /

Screening results from PubChem BioAssay.
